We go through 17 targets from the supplement of paper PMC11001985.

A number with no mark means an inactive call.

UniProt P12956, sequence (P12956 whole entry): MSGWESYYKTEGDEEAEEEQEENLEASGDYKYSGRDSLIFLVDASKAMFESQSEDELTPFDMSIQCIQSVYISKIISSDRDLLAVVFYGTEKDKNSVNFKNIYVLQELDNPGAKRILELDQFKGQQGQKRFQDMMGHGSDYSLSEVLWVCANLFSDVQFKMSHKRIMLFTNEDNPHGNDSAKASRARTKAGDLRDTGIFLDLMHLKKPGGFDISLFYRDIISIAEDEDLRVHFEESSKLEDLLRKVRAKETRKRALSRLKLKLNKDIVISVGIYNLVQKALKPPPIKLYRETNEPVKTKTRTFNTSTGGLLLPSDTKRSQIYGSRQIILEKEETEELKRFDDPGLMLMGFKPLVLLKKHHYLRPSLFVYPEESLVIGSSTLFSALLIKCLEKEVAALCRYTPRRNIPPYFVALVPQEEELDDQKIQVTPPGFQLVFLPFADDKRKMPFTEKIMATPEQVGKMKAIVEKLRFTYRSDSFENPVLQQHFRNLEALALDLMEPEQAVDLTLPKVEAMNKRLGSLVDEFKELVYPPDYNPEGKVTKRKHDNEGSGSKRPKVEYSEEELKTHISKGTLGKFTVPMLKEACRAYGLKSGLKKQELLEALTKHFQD
UniProt P15311, sequence (P15311 whole entry): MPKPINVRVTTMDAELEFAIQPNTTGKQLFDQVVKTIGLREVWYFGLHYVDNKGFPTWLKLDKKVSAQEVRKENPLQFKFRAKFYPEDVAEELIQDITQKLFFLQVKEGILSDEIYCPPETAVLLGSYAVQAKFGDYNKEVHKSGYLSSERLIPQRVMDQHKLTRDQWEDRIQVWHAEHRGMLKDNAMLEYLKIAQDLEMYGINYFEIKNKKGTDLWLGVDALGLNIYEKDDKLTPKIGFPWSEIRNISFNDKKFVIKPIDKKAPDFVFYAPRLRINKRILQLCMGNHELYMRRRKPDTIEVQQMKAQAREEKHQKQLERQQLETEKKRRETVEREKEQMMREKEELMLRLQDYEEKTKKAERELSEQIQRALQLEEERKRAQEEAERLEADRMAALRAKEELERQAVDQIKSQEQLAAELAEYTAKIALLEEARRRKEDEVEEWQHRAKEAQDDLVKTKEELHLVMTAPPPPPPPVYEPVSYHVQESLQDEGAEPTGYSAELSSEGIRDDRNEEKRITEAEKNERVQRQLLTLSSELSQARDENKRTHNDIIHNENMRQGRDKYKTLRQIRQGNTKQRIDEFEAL
UniProt P13797, sequence (P13797 whole entry): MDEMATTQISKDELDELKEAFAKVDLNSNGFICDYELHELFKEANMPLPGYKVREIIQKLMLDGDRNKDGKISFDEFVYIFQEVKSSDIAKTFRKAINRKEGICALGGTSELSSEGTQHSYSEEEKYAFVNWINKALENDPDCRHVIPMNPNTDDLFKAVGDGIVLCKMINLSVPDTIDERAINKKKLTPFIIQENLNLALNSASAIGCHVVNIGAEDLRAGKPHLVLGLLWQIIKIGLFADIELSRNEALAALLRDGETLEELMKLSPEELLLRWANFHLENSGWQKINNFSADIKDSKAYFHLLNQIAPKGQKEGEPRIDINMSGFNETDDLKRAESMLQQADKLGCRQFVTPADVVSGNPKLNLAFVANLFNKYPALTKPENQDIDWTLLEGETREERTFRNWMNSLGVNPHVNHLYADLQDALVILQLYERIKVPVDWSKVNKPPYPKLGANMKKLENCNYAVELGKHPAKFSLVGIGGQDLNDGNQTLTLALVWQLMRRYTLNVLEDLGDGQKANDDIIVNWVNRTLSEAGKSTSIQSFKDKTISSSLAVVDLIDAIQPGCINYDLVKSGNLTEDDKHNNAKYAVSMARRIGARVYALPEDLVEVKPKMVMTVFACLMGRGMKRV
UniProt Q9UJS0, sequence (Q9UJS0 whole entry): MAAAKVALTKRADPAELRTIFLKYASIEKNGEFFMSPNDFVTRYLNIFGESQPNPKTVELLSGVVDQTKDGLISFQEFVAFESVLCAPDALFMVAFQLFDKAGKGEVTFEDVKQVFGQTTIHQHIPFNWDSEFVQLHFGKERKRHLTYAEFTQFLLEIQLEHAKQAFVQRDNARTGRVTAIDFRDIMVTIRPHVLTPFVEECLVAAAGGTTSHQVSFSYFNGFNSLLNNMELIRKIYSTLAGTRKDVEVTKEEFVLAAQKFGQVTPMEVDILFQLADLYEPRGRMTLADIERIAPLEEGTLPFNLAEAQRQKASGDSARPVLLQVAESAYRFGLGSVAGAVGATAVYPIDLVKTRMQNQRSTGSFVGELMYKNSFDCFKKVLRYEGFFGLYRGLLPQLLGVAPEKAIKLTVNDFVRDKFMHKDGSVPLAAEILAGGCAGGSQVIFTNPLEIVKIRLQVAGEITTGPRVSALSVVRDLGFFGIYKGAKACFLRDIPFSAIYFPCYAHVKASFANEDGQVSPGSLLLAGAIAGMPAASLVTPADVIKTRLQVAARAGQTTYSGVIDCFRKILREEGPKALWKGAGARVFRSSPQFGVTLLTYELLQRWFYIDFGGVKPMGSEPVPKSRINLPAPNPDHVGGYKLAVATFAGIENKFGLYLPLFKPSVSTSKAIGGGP
UniProt P00558, sequence (P00558 whole entry): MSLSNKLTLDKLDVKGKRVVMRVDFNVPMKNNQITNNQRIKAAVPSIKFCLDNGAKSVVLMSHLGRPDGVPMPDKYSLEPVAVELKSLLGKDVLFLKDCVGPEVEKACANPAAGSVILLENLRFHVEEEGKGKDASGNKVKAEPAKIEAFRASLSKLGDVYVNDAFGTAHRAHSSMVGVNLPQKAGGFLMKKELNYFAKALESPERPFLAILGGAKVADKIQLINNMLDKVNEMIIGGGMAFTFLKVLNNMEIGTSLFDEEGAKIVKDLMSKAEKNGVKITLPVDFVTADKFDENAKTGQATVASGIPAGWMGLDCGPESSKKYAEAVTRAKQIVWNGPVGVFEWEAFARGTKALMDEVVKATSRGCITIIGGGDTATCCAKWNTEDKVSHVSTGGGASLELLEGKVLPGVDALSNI
UniProt Q9Y624, sequence (Q9Y624 whole entry, stated change not applied): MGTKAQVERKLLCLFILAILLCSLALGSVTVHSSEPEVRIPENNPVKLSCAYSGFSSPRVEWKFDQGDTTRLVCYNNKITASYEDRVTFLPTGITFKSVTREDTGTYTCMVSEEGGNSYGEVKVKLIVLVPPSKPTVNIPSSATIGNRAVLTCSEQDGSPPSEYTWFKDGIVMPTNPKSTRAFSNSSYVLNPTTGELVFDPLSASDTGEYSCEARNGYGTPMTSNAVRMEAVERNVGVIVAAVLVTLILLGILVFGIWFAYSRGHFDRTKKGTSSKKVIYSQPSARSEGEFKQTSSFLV
UniProt P43034, sequence (P43034 whole entry): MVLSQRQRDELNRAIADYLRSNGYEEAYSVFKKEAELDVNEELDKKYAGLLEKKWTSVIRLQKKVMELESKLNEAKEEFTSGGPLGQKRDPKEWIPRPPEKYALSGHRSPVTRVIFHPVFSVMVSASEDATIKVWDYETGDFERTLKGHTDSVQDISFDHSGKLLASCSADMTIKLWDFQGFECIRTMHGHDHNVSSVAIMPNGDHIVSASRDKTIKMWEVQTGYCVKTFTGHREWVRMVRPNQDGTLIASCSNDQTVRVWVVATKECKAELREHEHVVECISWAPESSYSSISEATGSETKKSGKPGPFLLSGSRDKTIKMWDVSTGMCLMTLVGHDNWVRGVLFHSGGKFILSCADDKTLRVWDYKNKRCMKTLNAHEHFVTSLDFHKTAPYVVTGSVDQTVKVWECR
UniProt Q9Y2W1, sequence (Q9Y2W1 whole entry): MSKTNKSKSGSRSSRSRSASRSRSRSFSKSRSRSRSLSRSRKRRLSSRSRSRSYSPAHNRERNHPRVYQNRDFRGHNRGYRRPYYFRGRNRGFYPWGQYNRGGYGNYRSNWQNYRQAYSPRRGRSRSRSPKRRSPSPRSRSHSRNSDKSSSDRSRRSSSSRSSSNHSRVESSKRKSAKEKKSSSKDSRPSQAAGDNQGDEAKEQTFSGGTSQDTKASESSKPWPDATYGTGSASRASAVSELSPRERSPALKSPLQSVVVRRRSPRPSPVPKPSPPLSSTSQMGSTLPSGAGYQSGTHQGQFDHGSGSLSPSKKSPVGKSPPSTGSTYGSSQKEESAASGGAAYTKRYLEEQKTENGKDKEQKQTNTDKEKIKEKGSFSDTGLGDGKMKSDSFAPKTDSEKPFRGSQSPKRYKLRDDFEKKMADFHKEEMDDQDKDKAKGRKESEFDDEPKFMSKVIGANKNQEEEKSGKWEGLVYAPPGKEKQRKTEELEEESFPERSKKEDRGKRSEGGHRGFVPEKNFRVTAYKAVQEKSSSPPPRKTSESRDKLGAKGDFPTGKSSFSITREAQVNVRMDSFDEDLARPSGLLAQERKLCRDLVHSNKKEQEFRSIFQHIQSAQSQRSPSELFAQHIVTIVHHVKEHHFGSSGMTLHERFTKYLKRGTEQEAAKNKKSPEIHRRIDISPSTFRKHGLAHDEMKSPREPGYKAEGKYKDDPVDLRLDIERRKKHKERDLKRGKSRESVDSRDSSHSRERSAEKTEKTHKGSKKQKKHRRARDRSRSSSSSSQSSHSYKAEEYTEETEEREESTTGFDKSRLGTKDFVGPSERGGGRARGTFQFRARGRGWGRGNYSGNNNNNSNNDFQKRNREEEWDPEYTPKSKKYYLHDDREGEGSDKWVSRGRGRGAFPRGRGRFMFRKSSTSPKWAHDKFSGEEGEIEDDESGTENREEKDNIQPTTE
UniProt P05141, sequence (P05141 whole entry): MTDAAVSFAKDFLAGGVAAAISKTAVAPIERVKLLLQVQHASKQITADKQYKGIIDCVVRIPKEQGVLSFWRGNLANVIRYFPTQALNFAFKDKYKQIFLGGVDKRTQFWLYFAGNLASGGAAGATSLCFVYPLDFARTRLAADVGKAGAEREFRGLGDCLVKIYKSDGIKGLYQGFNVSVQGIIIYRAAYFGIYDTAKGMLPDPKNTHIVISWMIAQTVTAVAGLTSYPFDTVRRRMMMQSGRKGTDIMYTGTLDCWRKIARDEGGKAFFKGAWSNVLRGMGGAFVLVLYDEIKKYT

Compound in the assay: C#CCNC(=O)CCSSCCC(=O)NCCc1ccc(C=O)c(C=O)c1
As to the kind of experiment: lysine labeling ratio R10:1 (500 µM / 50 µM probe), SILAC-ABPP in living cells; higher = lower intrinsic lysine reactivity toward the probe, active = 2 or less. Particulars: HeLa; probe concentrations 500 vs 50 µM. In a few lines: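 With forward and reverse label swaps, light and heavy SILAC HeLa cells, alive and in PBS at room temperature, were exposed to either 500 µM or 50 µM of an alkyne-tagged lysine probe bearing a disulfide link. After mixing, lysates were clicked to biotin-azide, cut with trypsin, pulled down on neutravidin, freed with DTT, alkylated and analysed on a TIMS-TOF Pro by LC-MS/MS. The per-lysine value R is the median over forward and reverse replicates of the filtered median high-probe/low-probe MS1 peptide ratio. It is capped at 20.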
“TFRC (lysine site: K358) (UniProt P02786)”: the “lysine labeling ratio R10:1” value is 1.48 (active).
In the case of “SLC25A13 (lysine site: K235) (UniProt Q9UJS0)” it was 2.23; in that of “PGK1 (lysine site: K361) (UniProt P00558)”, 3.45.
In the case of “ATP1B1 (lysine site: K288) (UniProt P05026)”, the “lysine labeling ratio R10:1” value was 13.2.
On to “EPHB4 (lysine site: K474) (UniProt P54760)”, for which the “lysine labeling ratio R10:1” value was 0.746 (active).
The figure for “PLS3 (lysine site: K59) (UniProt P13797)” is 1.41 (active).
As to UniProt Q15149 (lysine site: K2309), the “lysine labeling ratio R10:1” value is 2.6.
The figure for UniProt P68371 (lysine site: K58) is 2.53; for “XRCC6 (lysine site: K338) (UniProt P12956)” it is 1.69 (active).
Turning to “F11R (lysine site: K178) (UniProt Q9Y624)”, the “lysine labeling ratio R10:1” value was 5.39.
On to “THRAP3 (lysine site: K486) (UniProt Q9Y2W1)”, for which the “lysine labeling ratio R10:1” value was 1.7 (active).
Consider “RDX (lysine site: K165) (UniProt P35241)”, for which the “lysine labeling ratio R10:1” value was 2 (active).
UniProt P61026 (lysine site: K136): the “lysine labeling ratio R10:1” value was 1.9 (active).
The figure for “EZR (lysine site: K400) (UniProt P15311)” is 6.03; for “FAT1 (lysine site: K978) (UniProt Q14517)” it is 0.71 (active).
The figure for “PAFAH1B1 (lysine site: K54) (UniProt P43034)” is 3.44; for “SLC25A5 (lysine site: K23) (UniProt P05141)” it is 3.58.
